Source: PubChem (Broad Institute)
A selection follows.
aSyn 5UTR act = Activators working through SNCA 5'UTR binding (MLPCN) | activity score, % (tested at 7.5 µM), hits read low | 300,000 compounds, 7.1% hits | alpha-synuclein 5'UTR reporter, activators screen | AID 1814; in the data active = activity score below about -60%
Active calls of the source: *.

SMILES | aSyn 5UTR act
COc1ccc(OC)c(NC(=O)/C=C/c2ccccc2[N+](=O)[O-])c1 | -83.7*
CNC(=S)Nc1ccc(Nc2ccccc2)cc1 | -95.0*
N#Cc1ccccc1NC(=O)c1ccc2c(c1)OCCO2 | -94.4*
Cc1cccc(OCCN2C(=O)c3ccccc3C2=O)c1 | -66.9*
Cc1cccc(Oc2coc3cc(OC(=O)c4cncc(Br)c4)ccc3c2=O)c1 | -73.1*
COc1ccccc1C(=O)CSc1ccccn1 | -95.2*
CC1CCCCN1CCCNC(=O)c1ccc2nc(N3CCCCC3)sc2c1 (centres undefined) | -325.6*
CC(=O)c1c(C)[nH]c(C(=O)Nc2ccc(Cl)cc2)c1C | -194.9*
O=C(c1ccc(Cl)cc1)c1cc([N+](=O)[O-])ccc1N1CCOCC1 | 117.6
N/C(=N\OC(=O)c1cccnc1)c1ccc(Cl)cc1Cl | -152.7*
C[C@]12CCC(=O)C=C1CC[C@@H]1[C@@H]2[C@@H](O)C[C@]2(C=O)[C@@H](C(=O)CO)CC[C@@H]12 | -78.0*
Clc1ccc(Oc2cnc3ccccc3n2)cc1 | -79.8*
Cc1[nH]nc(Nc2ccc(Br)cc2)c1[N+](=O)[O-] | -163.5*
CCn1c(COc2ccc(OC)cc2)nc2ccccc21 | -94.4*
Cn1c(=O)c(C(=O)c2ccc(S(C)(=O)=O)c(Cl)c2Cl)c(O)c2ccccc21 | -84.5*
O=C(O)CCCN1C(=O)/C(=C\C(Cl)=C\c2ccccc2)SC1=S | -224.7*
COc1cc(/C=N/NC(N)=S)cc(Br)c1OCc1ccccc1F | -74.0*
C=CCn1cccc(C(=O)Nc2ccc(N(C)C)cc2)c1=O | -104.3*
CCOC(=O)c1snc(-c2ccc(F)cc2)c1N | -130.4*
COc1ccc(OCc2cc(C(=O)NCC(C)Oc3cccnc3)no2)c(Cl)c1 (centres undefined) | -85.0*
O=C(Nc1ccc2c(c1)OCO2)N1CCN(c2ccccc2Cl)CC1 | -187.4*
CSc1cccc(NC(=S)N2CCC(c3ccccc3)C2)c1 (centres undefined) | -76.1*
CCOC(=O)C1C(=O)C=C(Nc2ccccc2F)CC1c1ccccc1 (centres undefined) | -113.5*
Fc1ccc2nc(N3CCCC3)sc2c1 | -199.8*
CC1(C)CC(=O)c2sc(NS(=O)(=O)Cc3ccccc3)nc2C1 | -62.9*
SMILES | aSyn 5UTR act
Cc1ccc(S(=O)(=O)c2cc3ccccc3oc2=O)cc1 | -110.6*
CCCOc1ccc(C(=O)Nc2ccc3c(c2)OCO3)cc1 | -95.1*
Cc1ccc(OCC(=O)NCc2ccccn2)c(Br)c1 | -104.0*
O=C(/C=C/c1c(F)cccc1Cl)c1ccc(O)cc1 | -115.5*
COc1ccc(/C=N/NC(=O)c2cccnc2)cc1COc1ccc([N+](=O)[O-])c(C)c1 | 97.9
COc1ccc(NC(=O)Nc2nnc(C(C)C)s2)cc1 | -134.9*
COc1ccc(NC(=O)CCn2cc(C)c3ccccc32)cc1 | -75.7*
CCN(CCn1cccn1)C(=O)CCc1nnc(CCCc2ccccc2)o1 | -122.4*
COc1cccc(N=NC2C(=O)N(C(N)=S)N=C2C)c1 (centres undefined) | -94.6*
CCCOC1CCCN(C(=O)c2cc(COc3c(F)cccc3F)on2)C1 (centres undefined) | -135.6*
COc1ccc(NC(=O)c2cccc(Oc3ccccc3)c2)cn1 | -108.5*
CSc1ccc(-c2nc(CN(C)C3CCOC3)c(C)o2)cc1 (centres undefined) | -80.6*
CN(C)S(=O)(=O)c1cccc(NC(=S)N/N=C/c2cc(Br)ccc2O)c1 | 69.4
COc1ccc(-c2noc(CCC(=O)Nc3cc(Cl)c(OC)cc3OC)n2)cc1 | -64.8*
O=c1oc2ccccc2c(Nc2ccc3ccccc3c2)c1[N+](=O)[O-] | -94.2*
O=C(NCc1ccc(F)cc1)Nc1ccccc1 | -108.0*
CC1CCC(C(C)C)C(OC(=O)Cn2c(-c3ccc(Cl)cc3)[n+](C)c3ccccc32)C1 (centres undefined) | 61.5
Cc1ccc(C(=O)c2cc([N+](=O)[O-])ccc2N2CCOCC2)cc1 | 92.2
O=C(O)c1ccc(N/N=C/c2cn(Cc3ccc(F)cc3)c3ccccc23)cc1 | -68.9*
O=C(Nc1ccccc1)Nc1ccc2c(c1)CCC2 | -135.2*
N/C(=N\OC(=O)C12CC3CC(CC(C3)C1)C2)c1ccccn1 | -109.6*
CC/C(=N\NC(=O)c1ccc(N(C)C)cc1)c1ccccc1 | -72.1*
O=C(NC(=S)Nc1cccnc1Cl)c1ccco1 | -61.9*
CC(C)(C)C(=O)Nc1ccc(C(=O)Nc2cccnc2)cc1 | -120.3*
CCCc1ccc2oc(C(=O)N(Cc3nccn3C)C(C)C)c(C)c2c1 | -72.6*
SMILES | aSyn 5UTR act
Cc1ccc(NC(=O)CSC2=C(C#N)C(c3ccco3)CC(=O)N2)cc1 (centres undefined) | -148.0*
Cc1ccc(-c2nnc(CCC(=O)NCC3C4CC5CC(C4)CC3C5)o2)s1 (centres undefined) | -170.2*
Cc1ccc(-c2nc(C)c(C(=O)O)s2)cc1 | -208.3*
C/C(CC(=O)Nc1ccc(C)c(Cl)c1)=N\NC(=O)c1ccccn1 | -70.6*
CCC1CCCCN1S(=O)(=O)c1ccc(C(=O)Nc2nnc(-c3ccccc3Cl)o2)cc1 (centres undefined) | 56.3
CC1=CC(c2ccccc2)=Nc2ccc(C)cc2N1 | -150.6*
O=C(NCc1ccc2c(c1)OCO2)c1ccccc1Cl | -99.6*
CCSc1nnc(-c2ccccc2N)c(=O)[nH]1 | -67.5*
Cn1/c(=N\NC(=O)C2CCCCC2)sc2ccccc21 | -141.5*
O=C(/C=C/c1ccccc1)N1CCC(c2ccccc2)C1 (centres undefined) | -81.8*
Cc1cc(C)c2nc(N3CCN(C(=O)c4ccco4)CC3)sc2c1 | -115.3*
COc1c(C)cccc1C(=O)Nc1ccc(CN2CCOCC2)cc1 | -108.7*
COc1cccc(C(=O)O/N=C(\N)c2ccc([N+](=O)[O-])cc2)c1 | -163.9*
CCS(=O)(=O)N1Cc2ccccc2CC1C(=O)Nc1cccc(C)c1 (centres undefined) | -102.4*
CCOc1ccc(-n2c(C)cc(C(=O)CCl)c2C)cc1 | 110.8
Cc1ccc(C(=O)Nc2ccc(N3CCN(C)CC3)cc2)c(Cl)c1 | -162.5*
O=c1c2cnn(-c3ccccc3)c2nc(-c2cccs2)n1-c1cccc(Cl)c1 | -63.1*
CN1C(=O)C2C=CC1C1C(=O)N(c3ccccc3)C(=O)C21 (centres undefined) | -301.9*
S=c1[nH]nc(C2CCCCC2)n1/N=C/C(Cl)=C\c1ccccc1 | -74.5*
N/C(=N\OC(=O)c1ccc(Cl)cc1)c1cccnc1 | -186.8*
Cc1ccc(-c2nnc(-c3ccc(Br)cc3)o2)o1 | -134.6*
CSc1nnc(NC(=O)c2ccc(C)c(S(=O)(=O)N3CCOCC3)c2)s1 | -73.2*
O=C1NC(c2ccc3c(c2)OCO3)Nc2ccccc21 (centres undefined) | -179.7*
O=C(Nc1ccc(F)cc1)c1ccc2c(=O)n3c(nc2c1)CCCCC3 | -103.8*
COc1ccc(OCc2ccc(C(=O)O)cc2)cc1 | -111.3*
SMILES | aSyn 5UTR act
c1ccc(OCCOc2ccccc2-c2nnco2)cc1 | -64.4*
COC(=O)c1ccc(NC(=O)CSc2ccccc2)cc1 | -128.9*
CCOc1ccccc1NC(=O)Cn1nnc(C(=O)NCc2ccco2)c1N | 84.6
COc1ccc(CCc2nnc(CCC(=O)NCc3cc(C(C)C)no3)o2)cc1 | -98.6*
O=C(/C=C/c1ccccc1)NC(=S)Nc1ccccc1O | -242.0*
O=C(COc1ccc(Cl)cc1Cl)c1ccc[nH]1 | -93.6*
Cc1csc(N/N=C\c2cccnc2)n1 | -115.9*
COc1ccc(NCN2C(=O)C3C4C=CC(C4)C3C2=O)cc1 (centres undefined) | -66.6*
COCc1cc(C)nc2sc(C(=O)Nc3ccccc3F)c(N)c12 | -81.9*
CCOC(=O)c1sc(-c2cccs2)nc1C | -64.6*
N#C/C(=C\c1cccnc1)c1nc2c(s1)CCCC2 | -140.9*
CCc1ccc(NC(=O)c2sccc2-n2cccc2)cc1 | -64.1*
CSc1ccccc1NC(=S)Nc1cccc(C(F)(F)F)c1 | -63.5*
CCCN1CCN(CCCNC(=O)c2ccc3nc(N4CCC(C)CC4)sc3c2)CC1 | -168.6*
Cc1cc(C)c2[nH]c(C(=O)Nc3ccc4c(c3)OCO4)cc2c1 | -65.9*
